# Screening data deposited in PubChem by National Center for Advancing Translational Sciences (NCATS).
# Pf growth 96h – P. falciparum growth inhibition at 96 hours; P. falciparum luciferase reporter growth, 96 h; Potency, µM (doses to about 28.7 µM), for the others: at the top dose activity change, negative = inhibition, usual class: inhibitors; 320,000 compounds, 6.9% hits; also: potency is read from the fitted curve at half-maximal effect
#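 Parasite growth measured via integrated firefly luciferase reporter in P. falciparum. Infected erythrocytes at 2% hematocrit, 0.05% parasitemia final were treated 96 hours at 37 C under 5% CO2, and luminescence was read.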
# Pf growth 48h – inhibits P. falciparum growth in the first generation, 48 h; P. falciparum luciferase growth in erythrocytes, 48 h; AID 504832; Potency, µM (doses to about 28.7 µM), for inactives: at the top dose activity change, negative = inhibition, actives largely listed as inhibitors; 310,000 compounds, 5.9% hits; also: potency is read from the fitted curve at half-maximal effect
#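 Parasite viability was followed by luminescence of a genomically integrated firefly luciferase. Cultures held 0.1% parasitemia at 2% hematocrit (final), incubated under 5% CO2 at 37 C.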
# HCMV inh – human cytomegalovirus inhibition | HFF cells, HCMV-luciferase reporter, 72 h; stronger effect = lower value | activity change, negative = inhibition, % at 57.5 µM | 410,000 compounds, 4.5% hits; in the data active = activity change below about -60%; inconclusive = no clear call, values can overlap the other calls; inactive = above about -39%
#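 HFF cells seeded 16 h at 37C, treated with compounds, infected with luciferase-reporter HCMV at MOI 1 PFU/cell; luciferase read at 72 h post infection, normalized to buffer-only and Salinomycin controls.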
# HCV inh – blocks hepatitis C virus; Huh7.5.1 HCVcc-Cre infection, luciferase reporter, 44 h; Potency, µM (highest dose often 41.8 µM), for inactives: at the highest dose activity change, negative = inhibition, actives largely listed as inhibitors; 340,000 compounds, 3.4% hits; also: potency is read from the fitted curve at half-maximal effect
#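 Reporter virus HCVcc-Cre (~0.5 moi) infects cells exposed to compound; seeding density 1,000 cells/well with 4 h settling beforehand. Luminescence, 15 sec read, taken 44 h post-infection following a 15 min RT substrate incubation.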
# An asterisk follows results filed as active; ? = inconclusive; · = no result given; [ ] = remark or other dose. Most compounds without a hit are left out; they make up all but 13% or so of the library. Unless noted, calls follow the shape of the dose curve; as a rule, active = well fitted inhibition curve with a large enough effect; inconclusive = small, poorly fitted or top-dose-only effect, or another doubt; inactive = no such curve, though single readings can be large or run the other way. % is scaled to controls: 0 for no effect and ±100 for the full control effect.
SMILES,Pf growth 96h,Pf growth 48h,HCMV inh,HCV inh
COCCOC(=O)c1sc2nc[nH]c(=O)c2c1C,12%,13%,?,2%
C[C@]12CC[C@H](O)CC1=CC[C@@H]1[C@@H]2CC[C@]2(C)C(=O)CC[C@@H]12,·,·,-33,2%
Cc1ccccc1NC(=S)N(Cc1cccnc1)Cc1ccco1,1.9µM*,?,-13,-7%
COc1ccc(OC)c(S(=O)(=O)N2CCC(c3ccncc3)CC2)c1,·,·,-7,·
Cc1ccc(-c2nnc(Nc3cccc(O)c3)c3ccccc23)cc1S(=O)(=O)N1CCCCC1,·,·,-74*,·
O=C(CSc1nc2ccc([N+](=O)[O-])cc2s1)NCC1CCCO1 (stereo not drawn),2%,-30%,-71*,?
COc1ccc(C(=O)NC2CCCc3ccccc32)cc1 (stereo not drawn),?,-14%,-70*,-9%
COc1cccc(C2=NN(C(=O)c3cccs3)C(O)(C(F)(F)F)C2)c1 (stereo not drawn),-10%,3.7µM*,39,?
C[C@H](NC(=O)c1ncn(C)c1C(=O)N[C@@H](C)c1ccccc1)c1ccccc1,·,·,28,12%
Cc1ccc(-c2nn3c(C)nnc3s2)cc1NCc1c(F)cccc1Cl,1%,?,-76*,?
COc1ccccc1CNC(=O)c1ccc(Cn2c(SCc3ccccc3)nc3cccnc32)cc1,·,·,-17,·
COc1ccc(/C=C2\SC(=O)N(CCNC(=O)Cc3coc4cc(OC)ccc34)C2=O)cc1,?,?,-103*,?
COC(=O)c1nnn(CC(=O)Nc2ccc(Br)c(C)c2)c1N,·,·,41,·
CCOC(=O)N1CCC(NC(=O)c2cnn(-c3ccc(OC)cc3)c2C2CCN(C(=O)OC(C)(C)C)CC2)CC1,·,·,0,·
CC1(C)CC(=O)C=C(c2ccc(I)cc2)C1,?,4.7µM*,-8,?
O=C(Nc1ccc(-c2nc3ccccc3s2)cc1)c1cc(-n2cnnc2)ccc1Cl,7.4µM*,9.3µM*,-82*,4µM*
Cc1oc2ccc(O)c(CN(C)Cc3ccccc3)c2c1C(=O)Nc1cccc(C(F)(F)F)c1,·,·,-79*,·
COC(=O)c1ccc(N)c2c(N)ccc(C(=O)OC)c12,·,·,-8,·
COc1cc(OC)cc(C(=O)Nc2cccc3cccnc23)c1,17%,32%,-4,-15%
Cc1c(NS(=O)(=O)c2ccc(C(C)(C)C)cc2)c(=O)n(-c2ccccc2)n1C,·,·,4,·
CCCCOc1ccc(C(=O)Nc2ccc3c(c2)CCCN3C(=O)c2cccs2)cc1,·,·,-87*,·
Cc1ccc(C)c2[nH]c(=O)c(CCNC(=O)CCc3ccccc3)cc12,5%,-5%,-76*,0%
Cc1cc(N/N=C\c2ccccc2)nc(-c2ccccc2O)n1,0%,41%,-2,?
Cc1ccc(Cl)cc1NC(=S)N(Cc1cccnc1)Cc1ccccc1Cl,20%,13µM*,-2,-13%
Cc1nc2ccccc2c2oc(C(=O)Nc3ccc(C(C)C)cc3)cc12,2%,?,-68*,?
SMILES,Pf growth 96h,Pf growth 48h,HCMV inh,HCV inh
CC(=O)c1cccc(Nc2ncnc3ccc(Br)cc23)c1,-12%,5.9µM*,?,?
COc1ccc(CNC(=O)CCC(=O)c2ccccc2)cc1,-28%,15µM*,-8,-8%
O=C(CSc1n[nH]c(-c2ccccn2)n1)Nc1ccccc1,?,1%,-79*,?
CC(C)C(=O)Nc1cc2c(cc1C(=O)c1ccccc1)OCCO2,1.3µM*,?,-3,-1%
CS(=O)(=O)c1nc(S(=O)(=O)c2ccc(Cl)cc2)c(NCCCn2ccnc2)s1,5.9µM*,-14%,-40,15%
COc1ccc(OC)c(CCNc2nc3cc(OC)c(OC)cc3c3nc(-c4cccnc4)nn23)c1,·,·,4,·
CCC(=O)N1CCc2cc(Br)cc(S(=O)(=O)NCCN3CCCCC3CC)c21 (stereo not drawn),?,?,22,2.5µM*
CC1=C(C(=O)Nc2cccnc2)C(c2ccccc2)n2nc(SCc3ccccc3F)nc2N1 (stereo not drawn),·,·,4,·
O=C(COc1ccccc1Br)Nc1ccc(S(=O)(=O)N2CCCC2)cc1,?,5.9µM*,-11,2%
O=[N+]([O-])c1nn(-c2ccc(Cl)cc2)n(O)c1=NCc1ccncc1,-19%,2.9µM*,?,?
COC(=O)c1ccccc1NC(=O)c1cnc(Nc2ccc(OC)cc2)c2ccccc12,·,·,-17,·
COc1ccc(-c2noc(N3CCC(C(=O)N4CCN(c5ccccc5F)CC4)CC3)n2)cc1,·,·,-4,·
COc1cccc(C2=NC(C)(CC(=O)NCc3cccc(O)c3)ON2C)c1 (stereo not drawn),·,·,1,·
COc1cc(CN2CCCC(C(=O)c3ccc(C(C)(C)C)cc3)C2)cc(OC)c1O (stereo not drawn),36%,6.6µM*,32,?
CC(C)(C)[C@H]1C=C(C(=O)N2CCN(Cc3ccc4c(c3)OCO4)CC2)O[C@@H](OCCCCO)C1,?,?,?,12%
CCC(NC(=S)NC1CCCCC1)c1ccc(C)cc1 (stereo not drawn),7.4µM*,?,·,·
Cc1oc2ccc(O)c(CN(C)Cc3ccccc3)c2c1C(=O)Nc1ccccc1,·,·,-81*,·
CCN1CCN(c2ccc(S(=O)(=O)N3CCOCC3)cc2NC(=O)C(C)Oc2ccc(F)cc2)CC1 (stereo not drawn),?,?,-13,0%
COc1ccc(-n2nc(C(=O)NCc3ccc(F)cc3Cl)c3c4ccccc4n(C)c3c2=O)cc1Cl,·,·,-1,·
CCOc1ccccc1CNC(=O)c1ccc(N2Cc3ccccc3Oc3ncccc32)s1,·,·,1,·
S=C1NC2(CCCC2)N=C1c1ccccc1,0%,7%,-34,23%
CCN(CC)C(=O)COc1coc(CN2CCN(c3cccc(Cl)c3)CC2)cc1=O,8.3µM*,-12%,3,11%
COC(=O)c1ccc(C2C=C(c3ccc(Cl)cc3)Nc3nc4ccccc4n32)cc1 (stereo not drawn),·,·,29,·
Cc1ccc(SCCNC(=O)CN(c2ccccc2)S(=O)(=O)N(C)C)cc1,·,·,-7,·
Cc1cc(C)n(-c2nc(NCCCN(C)C)c3c4c(sc3n2)CCCC4)n1,-7%,12µM*,-98*,?
CCN(CC)CCNC(=O)c1ccc(-c2nc(CS(=O)(=O)c3ccc(C)cc3)c(C)o2)cc1,·,·,-27,·
COc1ccc(N2CCN(C3(c4ccccc4)C(=O)c4ccccc4C3=O)CC2)cc1,·,·,-12,·
Cc1cc(C)n(-c2ccc(C(=O)Nc3cccc(S(=O)(=O)N4CCCC4)c3)cc2)n1,10µM*,-32%,-72*,?
